PubChem BioAssay (NCI)
Compounds without any hit were thinned out: in the full panel of roughly 83,000, 20% have a hit.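 How to read the values: 0–100, growth inhibition (40 = 60% inhibited); 0, no net growth; -100 to 0, cell death (-40 = 40% of starting cells died; -100 = all dead).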 Activity calls are given as the source filed them. How the source made its calls: active means growth percent below 10; inactive means the rest.

Assays:
Assay in all cases: NCI-60 one-dose screen, 48 h (100 = growth as untreated, 0 = no growth, -100 = all killed)
Conditions in all cases: 10 µM unless noted
HCT-15 colon = system: HCT-15 colon
HT29 colon = system: HT29 colon
SNB-75 CNS = system: SNB-75 CNS
SNB-19 CNS = system: SNB-19 CNS
U251 CNS = system: U251 CNS
PC-3 prostate = system: PC-3 prostate
UACC-62 melanoma = system: UACC-62 melanoma
LOX IMVI melanoma = system: LOX IMVI melanoma
SK-MEL-28 melanoma = system: SK-MEL-28 melanoma
EKVX NSCLC = system: EKVX NSCLC
SN12C renal = system: SN12C renal
UO-31 renal = system: UO-31 renal
TK-10 renal = system: TK-10 renal
ACHN renal = system: ACHN renal
CAKI-1 renal = system: CAKI-1 renal
CCRF-CEM leukemia = system: CCRF-CEM leukemia
MOLT-4 leukemia = system: MOLT-4 leukemia
A498 renal = system: A498 renal
SK-MEL-2 melanoma = system: SK-MEL-2 melanoma

Measured: growth

COc1ccc(-c2nn(-c3ccc(Cl)cc3)cc2-c2nc3ccccc3[nH]2)cc1
inactive: HCT-15 colon 103% | HT29 colon 84.5% | SNB-75 CNS 76.6% | SNB-19 CNS 91.9% | U251 CNS 104% | PC-3 prostate 81.5% | UACC-62 melanoma 75.8% | LOX IMVI melanoma 82.1% | SK-MEL-28 melanoma 99.5% | EKVX NSCLC 85.2% | SN12C renal 85.7% | UO-31 renal 44.4% | TK-10 renal 91.2% | ACHN renal 89.5% | CAKI-1 renal 92% | CCRF-CEM leukemia 99.9% | MOLT-4 leukemia 81.8%

CC1=C(O)C(=O)C(C(C#N)(C#N)C(C#N)C#N)C1 (configuration not stated)
inactive: HCT-15 colon 98.9% | HT29 colon 111% | SNB-75 CNS 81.5% | SNB-19 CNS 108% | U251 CNS 113% | PC-3 prostate 106% | UACC-62 melanoma 97.6% | LOX IMVI melanoma 96.5% | SK-MEL-28 melanoma 114% | EKVX NSCLC 95.3% | UO-31 renal 94.3% | TK-10 renal 105% | ACHN renal 106% | A498 renal 97.1% | CCRF-CEM leukemia 112% | MOLT-4 leukemia 100%

CCCCC[C@H]1C/C=C2/C(=O)C=C[C@@H]2C/C=C\CCCC(=O)O1
active: HCT-15 colon -18.8% | HT29 colon -69.1% | SNB-75 CNS -33.6% | SNB-19 CNS 1.16% | U251 CNS -78.2% | PC-3 prostate -38.4% | LOX IMVI melanoma -79.1% | SK-MEL-2 melanoma -75.9% | EKVX NSCLC -18% | UO-31 renal -96.5% | TK-10 renal -59.4% | ACHN renal -91% | CAKI-1 renal 8.56% | A498 renal -61.1% | CCRF-CEM leukemia -0.835% | MOLT-4 leukemia -3.81%

OCCN1CCN(c2nc(Nc3ccc(-c4nc5ccccc5[nH]4)cc3)c3cn[nH]c3n2)CC1
active: HCT-15 colon -78.9% | HT29 colon -91.4% | SNB-75 CNS -96.6% | SNB-19 CNS -76.7% | U251 CNS -99.7% | PC-3 prostate -76.1% | LOX IMVI melanoma -89.2% | SK-MEL-2 melanoma -83.6% | EKVX NSCLC -80.4% | UO-31 renal -89.4% | TK-10 renal -97.2% | ACHN renal -85.3% | CAKI-1 renal -97.3% | A498 renal -78.8% | CCRF-CEM leukemia -73.9% | MOLT-4 leukemia -79.6%

Cc1cc(N2CCCCCC2)nc(NC2CCCC(Nc3ccnc4cc(Cl)ccc34)C2)n1 (configuration not stated)
active: HCT-15 colon -87.4% | HT29 colon -82.9% | SNB-75 CNS -78.7% | SNB-19 CNS -54.5% | U251 CNS -94.8% | PC-3 prostate -88.1% | UACC-62 melanoma -84.3% | SK-MEL-28 melanoma -83.5% | SK-MEL-2 melanoma -82.2% | EKVX NSCLC -27.5% | SN12C renal -90.7% | UO-31 renal -93.5% | TK-10 renal -81.2% | ACHN renal -98.6% | A498 renal -74.7% | CCRF-CEM leukemia -29.2% | MOLT-4 leukemia -51.8%

O=C1/C(=C/c2ccc(OCCCOc3ccc(Cl)cc3)cc2)N=C2SCCCN12
inactive: HCT-15 colon 63.2% | HT29 colon 76% | SNB-75 CNS 84.5% | SNB-19 CNS 78.5% | U251 CNS 69.6% | PC-3 prostate 45.5% | LOX IMVI melanoma 68.3% | SK-MEL-2 melanoma 98.4% | EKVX NSCLC 47.6% | UO-31 renal 70.9% | TK-10 renal 72.7% | ACHN renal 74.5% | CAKI-1 renal 71.6% | A498 renal 96.5% | CCRF-CEM leukemia 69.5% | MOLT-4 leukemia 62.1%

NC(=NCCCOc1ccc(Cl)cc1)Nc1ccc(C(F)(F)F)cc1
active: HT29 colon 3.11% | LOX IMVI melanoma 9.81% | ACHN renal 9.43% | CCRF-CEM leukemia 3.2% | MOLT-4 leukemia 4.99%
inactive: HCT-15 colon 54% | SNB-75 CNS 35.4% | SNB-19 CNS 26.4% | U251 CNS 33% | PC-3 prostate 26.9% | SK-MEL-2 melanoma 41.3% | EKVX NSCLC 50.5% | UO-31 renal 37.1% | TK-10 renal 76.1% | CAKI-1 renal 60.5% | A498 renal 35%

OCCNc1nccc(N2CCN(c3ccnc4cc(Cl)ccc34)CC2)n1
inactive: HCT-15 colon 51.3% | HT29 colon 45.7% | SNB-75 CNS 71.3% | SNB-19 CNS 88.9% | U251 CNS 86% | PC-3 prostate 72.2% | UACC-62 melanoma 71.4% | SK-MEL-28 melanoma 94% | SK-MEL-2 melanoma 84.1% | SN12C renal 84.5% | UO-31 renal 47.7% | TK-10 renal 94.4% | ACHN renal 92.5% | CAKI-1 renal 77% | A498 renal 15.5% | CCRF-CEM leukemia 66.5% | MOLT-4 leukemia 52.4%

CCOc1cc2ncc(C#N)c(Nc3ccc(OCc4cccc(F)c4)c(Cl)c3)c2cc1NC(=O)CCCCC1CCSS1 (configuration not stated)
inactive: HCT-15 colon 97% | HT29 colon 86.8% | SNB-75 CNS 97.8% | SNB-19 CNS 105% | U251 CNS 82.5% | PC-3 prostate 83.9% | UACC-62 melanoma 89% | SK-MEL-28 melanoma 101% | SK-MEL-2 melanoma 94.3% | EKVX NSCLC 78.5% | SN12C renal 88.6% | UO-31 renal 55.8% | TK-10 renal 92.2% | ACHN renal 91.3% | CAKI-1 renal 72% | A498 renal 70.1% | CCRF-CEM leukemia 78.9% | MOLT-4 leukemia 78.5%

COc1cc2c(cc1O)CC[C@@H]1[C@@H]2CC[C@]2(C)[C@@H](NCCN(C)C)CC[C@@H]12
active: HCT-15 colon -83.1% | HT29 colon -91.9% | SNB-75 CNS -96.6% | SNB-19 CNS -79.6% | U251 CNS -92.3% | PC-3 prostate -91.2% | LOX IMVI melanoma -84.2% | SK-MEL-2 melanoma -95.7% | EKVX NSCLC -82.8% | UO-31 renal -84.1% | TK-10 renal -95.8% | ACHN renal -92.8% | CAKI-1 renal -95.9% | A498 renal -79.3% | CCRF-CEM leukemia -71.8% | MOLT-4 leukemia -71.8%

CS(=O)(=O)c1ccc(-n2nc(-c3ccc(Br)cc3)c3ccccc3c2=O)cc1
inactive: HCT-15 colon 93.4% | HT29 colon 101% | SNB-75 CNS 70.5% | SNB-19 CNS 92.5% | U251 CNS 97.1% | PC-3 prostate 89.3% | UACC-62 melanoma 97% | SK-MEL-28 melanoma 113% | SK-MEL-2 melanoma 107% | SN12C renal 102% | UO-31 renal 67.9% | TK-10 renal 105% | ACHN renal 95.9% | CAKI-1 renal 98.7% | MOLT-4 leukemia 94%

CC(=O)c1cc(C(=O)c2ccc3c(c2)Sc2ccccc2N3)n2ccccc12
active: HT29 colon -13.1% | U251 CNS 9.6% | A498 renal -11.9% | CCRF-CEM leukemia 5.4%
inactive: HCT-15 colon 17.9% | SNB-75 CNS 13.1% | SNB-19 CNS 30.9% | PC-3 prostate 22.2% | LOX IMVI melanoma 20.8% | SK-MEL-2 melanoma 20.3% | EKVX NSCLC 41.2% | UO-31 renal 19.9% | TK-10 renal 59.2% | ACHN renal 26.2% | CAKI-1 renal 24.1% | MOLT-4 leukemia 13.9%

Cc1cc(N2CCCC2)nc(NC2CCCC(Nc3ccnc4cc(Cl)ccc34)C2)n1 (configuration not stated)
active: HCT-15 colon -52% | HT29 colon -70% | SNB-75 CNS -68.6% | SNB-19 CNS -20.3% | U251 CNS -96.1% | PC-3 prostate -58.1% | UACC-62 melanoma -79.8% | LOX IMVI melanoma -94.2% | SK-MEL-28 melanoma -77.5% | SN12C renal -49.4% | UO-31 renal -93.3% | TK-10 renal -74.5% | ACHN renal -98% | A498 renal -18.4% | CCRF-CEM leukemia -22.2% | MOLT-4 leukemia -20.8%
inactive: EKVX NSCLC 11.1%

CC/C=C\C[C@H](O)C/C=C1/C(=O)C=C[C@@]1(C)C/C=C\CCCC(=O)OC
inactive: HCT-15 colon 101% | HT29 colon 110% | SNB-75 CNS 99.1% | SNB-19 CNS 101% | U251 CNS 94.2% | PC-3 prostate 96.1% | LOX IMVI melanoma 94.3% | SK-MEL-2 melanoma 103% | EKVX NSCLC 104% | UO-31 renal 92.1% | TK-10 renal 95.9% | ACHN renal 101% | CAKI-1 renal 96.9% | A498 renal 97.3% | CCRF-CEM leukemia 108% | MOLT-4 leukemia 94.4%

COc1ccc(Nc2cc(C)nc(N3CCN(c4ccnc5cc(Cl)ccc45)CC3)n2)cc1
inactive: HCT-15 colon 14.8% | SNB-75 CNS 42.7% | SNB-19 CNS 48.1% | U251 CNS 37.6% | PC-3 prostate 33% | UACC-62 melanoma 17.7% | SK-MEL-28 melanoma 59.9% | SK-MEL-2 melanoma 48% | SN12C renal 40.9% | TK-10 renal 46.8% | ACHN renal 41.5% | CAKI-1 renal 35.1% | CCRF-CEM leukemia 16% | MOLT-4 leukemia 11.1%
active: HT29 colon 9.85% | UO-31 renal -0.534%

c1ccc(CCNc2ncnc3[nH]ncc23)cc1
inactive: HCT-15 colon 105% | HT29 colon 94% | SNB-75 CNS 92.6% | SNB-19 CNS 105% | U251 CNS 94.1% | PC-3 prostate 67% | UACC-62 melanoma 86.4% | SK-MEL-28 melanoma 114% | SK-MEL-2 melanoma 127% | EKVX NSCLC 58.3% | SN12C renal 92.7% | UO-31 renal 62.1% | TK-10 renal 110% | ACHN renal 89.2% | CAKI-1 renal 90.4% | A498 renal 104% | CCRF-CEM leukemia 95.1% | MOLT-4 leukemia 124%

O=C(Cn1cccc(Nc2ccccc2)c1=O)Nc1ccccc1
inactive: HCT-15 colon 101% | HT29 colon 106% | SNB-75 CNS 84.9% | SNB-19 CNS 97.1% | U251 CNS 97.8% | PC-3 prostate 97.3% | UACC-62 melanoma 93.6% | SK-MEL-28 melanoma 104% | SK-MEL-2 melanoma 121% | SN12C renal 104% | UO-31 renal 91.6% | TK-10 renal 107% | ACHN renal 103% | CAKI-1 renal 97.6% | A498 renal 65.6% | CCRF-CEM leukemia 105% | MOLT-4 leukemia 110%

CCN1CCN(c2nc(NCCCNc3ccnc4cc(Cl)ccc34)c3ccccc3n2)CC1
inactive: HCT-15 colon 25.8% | SNB-75 CNS 57% | SNB-19 CNS 16.5% | PC-3 prostate 37% | EKVX NSCLC 63.1% | TK-10 renal 42.3% | A498 renal 81% | CCRF-CEM leukemia 12.2% | MOLT-4 leukemia 13.6%
active: HT29 colon -16% | U251 CNS -26.7% | UACC-62 melanoma -75.6% | LOX IMVI melanoma -69.3% | SK-MEL-28 melanoma -66.4% | UO-31 renal -5.29% | ACHN renal 5.28%

c1ccc2[nH]c(-c3ccc(Nc4nc(N5CCCC5)nc5[nH]ncc45)cc3)nc2c1
inactive: SNB-19 CNS 15.5% | A498 renal 94.5%
active: HCT-15 colon -36.2% | HT29 colon -49.1% | SNB-75 CNS -79.2% | U251 CNS -66.1% | PC-3 prostate 0.946% | LOX IMVI melanoma -84.4% | SK-MEL-2 melanoma -48.1% | EKVX NSCLC -8.31% | UO-31 renal -27.1% | TK-10 renal -6.9% | ACHN renal -58.3% | CAKI-1 renal -22.3% | CCRF-CEM leukemia -29.7% | MOLT-4 leukemia -44.1%
